Over roughly 81,000 sequences, “one-hybrid fitness for binding NBS DNA” has its median near -0.1; the highest 2% begin near 0.36. The sample as a whole holds a higher share of the highest values than the screen did.
B1: Caulobacter ParB omega fusion; a variant is named by its letters at X, in order, B8GW30 (parent)
chain: MESVVVGEPGMSEGRRGLGRGLSALLGEVDAAPAQAPGEQLGGSREAPIEILQRNPDQPRRTFREEDLEDLSNSIREKGVLQPILVRPSPDTAGEYQIVAGERAWRAAQRAGLKTVPIMVRELDDLAVLEIGIIENVQRADLNVLEEALSYKVLMEKFERTQENIAQTIGKSXSHVANXMRLLXLPDEVQSYLVSGELTAXHARAIAAAADPVALAKQIIEGGLSVRETEALARKAPNLSAGKSKGGRPPRVKDTDTQALESDLSSVLGLDVSIDHRGSTGTLTITYATLEQLDDLCNRLTRGI

Variants of: B1
Experiment: one-hybrid fitness for binding NBS DNA (the Noc-binding site; scaled: cognate 1, non-cognate 0); higher = stronger binding
Details: with NBS DNA site
In short: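 In E. coli USO, a HIS3 reporter with its site placed 19 bp from the promoter was used to select Caulobacter ParB variants randomised at four specificity codons. Growth lasted 48 hours at 37°C on histidine-free M9 containing 0.1 mM IPTG and 5 mM 3-AT. Fitness was taken as the log change in variant-to-wild-type read ratio from Illumina sequencing of pre- and post-selection plasmids, rescaled between the non-cognate and cognate sites.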

Variant | one-hybrid fitness for binding NBS DNA
KYRQ | ≤ 0.2
YRRY | ≤ 0.2
PRVL | ≤ 0.2
QQIK | ≤ 0.2
NLQI | ≤ 0.2
TNPS | ≤ 0.2
EPGN | ≤ 0.2
FANT | ≤ 0.2
SSVH | ≤ 0.2
PPVW | ≤ 0.2
SDIF | ≤ 0.2
IYDC | ≤ 0.2
RRHG | 0.362
RRHM | 0.294
RRGK | 0.215
RRET | 0.698
RRGT | 0.732
RRGY | 0.36
RRHT | 0.755
RCET | ≤ 0.2
RRWM | 0.23
RRWT | 0.824
RPET | ≤ 0.2

Variant | one-hybrid fitness for binding NBS DNA
DEAY | ≤ 0.2
MGSC | ≤ 0.2
KCYS | ≤ 0.2
CWHL | ≤ 0.2
DVFL | ≤ 0.2
TRWG | ≤ 0.2
YWSC | ≤ 0.2
DRRT | ≤ 0.2
RRRT | 0.786
RRLT | 0.761
RRLM | 0.228
RGRT | ≤ 0.2
RRQM | 0.273
RRQT | 0.752
RRQQ | 0.268
RFLT | ≤ 0.2
RRYT | 0.769
TAWR | ≤ 0.2
RMPQ | ≤ 0.2
CKWG | ≤ 0.2
MIPG | ≤ 0.2
HFNT | ≤ 0.2
GLSP | ≤ 0.2

Variant | one-hybrid fitness for binding NBS DNA
RRNT | 0.785
RRSC | 0.291
RRST | 0.776
RRNQ | 0.313
RFCT | ≤ 0.2
RACT | 0.334
RRDT | 0.755
RRNK | 0.274
RRCT | 0.77
RPDT | ≤ 0.2
RRSQ | 0.284
KAAL | ≤ 0.2
VLTL | ≤ 0.2
LFQI | ≤ 0.2
MRVN | ≤ 0.2
PPII | ≤ 0.2
YTPG | ≤ 0.2
RTLN | ≤ 0.2
RTSN | ≤ 0.2
RTHS | 0.54
RTDS | 0.219
RTNS | 0.534
RTND | ≤ 0.2

Variant | one-hybrid fitness for binding NBS DNA
RTLD | ≤ 0.2
RTHH | 0.262
RTSS | 0.475
RTHD | ≤ 0.2
RTSD | ≤ 0.2
RTLS | 0.381
HINT | ≤ 0.2
HQTT | ≤ 0.2
ITQC | ≤ 0.2
IHSS | ≤ 0.2
SNIS | ≤ 0.2
KRCM | ≤ 0.2
FKNS | ≤ 0.2
RTRN | 0.277
RTDH | ≤ 0.2
RTWS | 0.349
RTYH | ≤ 0.2
RTRP | ≤ 0.2
RTRS | 0.651
RTIS | 0.34
RTYS | 0.491
RTRH | 0.536
IPNR | ≤ 0.2

Variant | one-hybrid fitness for binding NBS DNA
PSAG | ≤ 0.2
DNSY | ≤ 0.2
AIGW | ≤ 0.2
RVND | ≤ 0.2
RVNN | ≤ 0.2
RVDR | 0.213
RVDS | ≤ 0.2
RVNR | 0.55
RVNS | 0.521
RVDT | ≤ 0.2
RVNP | ≤ 0.2
RVNT | 0.576
WHSS | ≤ 0.2
TLQF | ≤ 0.2
SSCT | ≤ 0.2
WSSA | ≤ 0.2
LTMS | ≤ 0.2
PEYD | ≤ 0.2
YDIF | ≤ 0.2
YRPY | ≤ 0.2
RSYC | ≤ 0.2
RPKC | ≤ 0.2
RKPC | ≤ 0.2

Variant | one-hybrid fitness for binding NBS DNA
RSKC | 0.382
RCKC | 0.37
RSVC | ≤ 0.2
RKVC | ≤ 0.2
RKKC | 0.391
RMVC | ≤ 0.2
RMYC | ≤ 0.2
RMKC | 0.4
RLKC | 0.335
CIWR | ≤ 0.2
TVCY | ≤ 0.2
CPRV | ≤ 0.2
GSGL | ≤ 0.2
NLCF | ≤ 0.2
RCSH | 0.203
RRSP | ≤ 0.2
RRSS | 0.643
RRSH | 0.439
RRSN | 0.356
RRSD | ≤ 0.2
APVD | ≤ 0.2
VPVL | ≤ 0.2
EKCM | ≤ 0.2

Variant | one-hybrid fitness for binding NBS DNA
GETM | ≤ 0.2
NDTS | ≤ 0.2
HEHG | ≤ 0.2
WING | ≤ 0.2
QIWR | 0.304
QSWR | 0.365
QTWC | ≤ 0.2
QRWD | ≤ 0.2
QTWR | 0.529
QMWD | ≤ 0.2
QMWS | 0.261
QTWK | ≤ 0.2
QRWR | 0.796
QMWR | 0.403
QLWR | 0.319
RLIM | ≤ 0.2
HKDT | ≤ 0.2
CTPT | ≤ 0.2
QQGL | ≤ 0.2
